Data reported in the supplement of paper PMC8728848.
Many of the other results were omitted from the sample, so the strongest signals are more common in it than they were.

Legend:
Assay in all cases: glycan array binding signal (z-score within array); higher = stronger binding
Settings in all cases: glycan notation: IUPAC condensed, linker removed; mutation: Y54A
[1] = target: Neu5Ac(a2-3)Gal(b1-3)GlcNAc(b1-2)Man(a1-3)[Neu5Ac(a2-3)Gal(b1-3)GlcNAc(b1-2)Man(a1-6)]Man(b1-4)GlcNAc(b1-4)GlcNAc
Summary of the method: (§1)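 The binding signal is a Z-score computed within each array. Data were drawn from 3228 arrays in the Consortium for Functional Glycomics database, restricted to those with a known protein sequence. Scores were averaged over arrays of the same protein sequence at different concentrations or buffers, and over linkers, and negative values can be taken as non-binding.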

[2] = target: Neu5Ac(a2-3)Gal(b1-3)GlcNAc(b1-2)[Neu5Ac(a2-3)Gal(b1-3)GlcNAc(b1-4)]Man(a1-6)[Neu5Ac(a2-3)Gal(b1-3)GlcNAc(b1-2)Man(a1-3)]Man(b1-4)GlcNAc(b1-4)GlcNAc
Summary of the method: as §1

[3] = target: Neu5Ac(a2-3)Gal(b1-3)GlcNAc6S
Summary of the method: as §1

[4] = target: Neu5Ac(a2-3)Gal(b1-3)[Neu5Ac(a2-6)]GalNAc
Summary of the method: as §1

[5] = target: Neu5Ac(a2-3)Gal(b1-4)GlcNAc(b1-2)Man(a1-3)[Neu5Ac(a2-3)Gal(b1-4)GlcNAc(b1-2)Man(a1-6)]Man(b1-4)GlcNAc(b1-4)GlcNAc
Summary of the method: as §1

[6] = target: Neu5Ac(a2-3)Gal(b1-4)GlcNAc(b1-3)GalNAc
Summary of the method: as §1

[7] = target: Neu5Ac(a2-3)Gal(b1-4)[Fuc(a1-3)]GlcNAc(b1-3)GalNAc
Summary of the method: as §1

[8] = target: Neu5Ac(a2-3)Gal6S(b1-4)GlcNAc
Summary of the method: as §1

[9] = target: Neu5Ac(a2-6)Gal(b1-4)Glc
Summary of the method: as §1

[10] = target: Neu5Ac(a2-6)Gal(b1-4)GlcNAc(b1-2)Man(a1-3)[GlcNAc(b1-4)][Neu5Ac(a2-6)Gal(b1-4)GlcNAc(b1-2)Man(a1-6)]Man(b1-4)GlcNAc(b1-4)GlcNAc
Summary of the method: as §1

[11] = target: Neu5Ac(a2-6)Gal(b1-4)GlcNAc(b1-2)[Neu5Ac(a2-6)Gal(b1-4)GlcNAc(b1-4)]Man(a1-3)[GlcNAc(b1-4)][Neu5Ac(a2-6)Gal(b1-4)GlcNAc(b1-2)[Neu5Ac(a2-6)Gal(b1-4)GlcNAc(b1-6)]Man(a1-6)]Man(b1-4)GlcNAc(b1-4)GlcNAc
Summary of the method: as §1

[12] = target: Neu5Ac(a2-6)Gal(b1-4)GlcNAc(b1-3)Gal(b1-4)GlcNAc(b1-3)Gal(b1-4)GlcNAc
Summary of the method: as §1

[13] = target: Neu5Ac(a2-6)Gal(b1-4)GlcNAc(b1-3)Gal(b1-4)[Fuc(a1-3)]GlcNAc(b1-3)Gal(b1-4)[Fuc(a1-3)]GlcNAc
Summary of the method: as §1

[14] = target: Neu5Ac(a2-6)Gal(b1-4)GlcNAc(b1-6)[Gal(b1-3)]GalNAc
Summary of the method: as §1

[15] = target: Neu5Ac(a2-6)Gal(b1-4)GlcNAc6S
Summary of the method: as §1

[16] = target: Neu5Ac(a2-8)Neu5Ac(a2-8)Neu5Ac(a2-3)Gal(b1-4)Glc
Summary of the method: as §1

[17] = target: Neu5Ac(a2-8)Neu5Gc(a2-3)Gal(b1-4)GlcNAc
Summary of the method: as §1

[18] = target: Neu5Ac(b2-6)GalNAc
Summary of the method: as §1

[19] = target: Neu5Gc(a2-3)Gal(b1-4)GlcNAc(b1-3)Gal(b1-4)GlcNAc(b1-2)Man(a1-3)[Neu5Gc(a2-3)Gal(b1-4)GlcNAc(b1-3)Gal(b1-4)GlcNAc(b1-2)Man(a1-6)]Man(b1-4)GlcNAc(b1-4)GlcNAc
Summary of the method: as §1

[20] = target: Neu5Gc(b2-6)Gal(b1-4)GlcNAc
Summary of the method: as §1

B1: CBP21 (Serratia marcescens), O83009 (protein)
chain: MNKTSRTLLSLGLLSAAMFGVSQQANAHGYVESPASRAYQCKLQLNTQCGSVQAEPQSVEGLKGFPQAGPADGHIASADKSTFFELDQQTPTRWNKLNLKTGPNSFTWKLTARHSTTSWRYFITKPNWDASQPLTRASFDLTPFCQFNDGGAIPAAQVTHQCNIPADRSGSHVILAVWDIADTANAFYQAIDVNLSK
B1 was tested, and the “glycan array binding signal (z-score)” value [1] was -0.307, the “glycan array binding signal (z-score)” value [2] was 5.4 and the “glycan array binding signal (z-score)” value [3] was -0.121. For the same binder, the “glycan array binding signal (z-score)” value [4] was 3.97, the “glycan array binding signal (z-score)” value [5] was -0.458 and the “glycan array binding signal (z-score)” value [6] was 3.83. The “glycan array binding signal (z-score)” value [7] was 0.503, the “glycan array binding signal (z-score)” value [8] was 4.07 and the “glycan array binding signal (z-score)” value [9] was -0.381. For the same binder, the “glycan array binding signal (z-score)” value [10] was -0.098, the “glycan array binding signal (z-score)” value [11] was 0.142 and the “glycan array binding signal (z-score)” value [12] was -0.314. The “glycan array binding signal (z-score)” value [13] was 4.6, the “glycan array binding signal (z-score)” value [14] was 0.13 and the “glycan array binding signal (z-score)” value [15] was 3.37. The “glycan array binding signal (z-score)” value [16] was 0.027, the “glycan array binding signal (z-score)” value [17] was -0.455 and the “glycan array binding signal (z-score)” value [18] was -0.919. For the same binder, the “glycan array binding signal (z-score)” value [19] was 2.24 and the “glycan array binding signal (z-score)” value [20] was -0.206.
